# Where “and” joins values, the source holds several entries; their conditions need not be identical. Identical values can stand only once. Compounds without any hit were thinned out: in the full panel of roughly 83,000, 20% have a hit.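 96-well plates, one dose, 48 hours. Percent growth reported; active if below 10.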 Calls of active or inactive are those of the source.
# Tested on: HL-60(TB) leukemia
# Assay: NCI-60 one-dose screen, 48 h (100 = growth as untreated, 0 = no growth, -100 = all killed)
# Conditions: 10 µM unless noted
row,Compound,growth
1,COc1ccc(-c2c(N)n[nH]c2-c2cc(OC)c3c(c2)OCCO3)cc1,47.1% (inactive)
2,Cc1nn(-c2ccccc2)c(Oc2ccccn2)c1-c1nc2ccccc2s1,85.3% (inactive)
3,COc1ccc2c(c1)C(=O)c1c-2c(OCCN2CCCCC2)nc2ccc(OC)cc12,17.1% (inactive)
4,CCOC(=O)CSc1ncnc2c1c(-c1ccccc1)c(-c1ccccc1)n2-c1ccc(C)cc1,55.9% (inactive)
5,COc1cc(Nc2ccnc3ccc(Br)cc23)cc(OC)c1OC,24.8% (inactive)
6,CCCCCN(CCCCC)CC(O)c1cc2c(c3ccccc13)CCCC2 (centres undefined),18.6% (inactive) and 58.1% (inactive)
7,Cn1cc(-c2cc3ncnc(Nc4ccc(CC(=O)Nc5cc(C(C)(C)C)on5)cc4)c3s2)cn1,57.5% (inactive)
8,Cc1c(Cc2ccccc2)c(=O)oc2c(C)c(OCc3n[nH]c(=S)o3)ccc12,69.7% (inactive)
9,N#Cc1ccc(NC(=O)c2ccc3cccnc3c2O)cc1,4.59% (active)
10,COc1cc2nc(Cl)nc(Nc3ccc(S(=O)(=O)Nc4nccs4)cc3)c2cc1OC,102% (inactive)
11,CSc1nnc(-c2cc3c([nH]c4ccccc43)c(-c3cccc(O)c3)n2)n1-c1ccccc1,7.59% (active)
12,COc1ccc2c(c1)/C(=C1/S/C(=N/c3nnc(C)s3)NC1=O)C(=O)N2Cc1ccc(Br)cc1,32.5% (inactive)
13,O=C1Cc2ccccc2C(=O)N1,67.6% (inactive)
14,CN(c1ccccc1)c1ccc2c(c1)OCCC21CC1Nc1cnccc1C(=O)O (centres undefined),65.3% (inactive)
15,CN(C)Cc1ccccn1,108% (inactive)
16,O=C(Nc1cccc(-n2ccc3c(NC(=O)c4ccccc4)nccc32)c1)c1ccc(Cl)c(C(F)(F)F)c1,-32.3% (active) and 56.6% (inactive)
17,O=C1C=Cc2ccccc2/C1=C/c1nc(-c2ccccc2)oc1O,101% (inactive)
18,O=C(/C=C/c1ccccc1)Oc1ccc(/C=C/c2cc(OC(=O)/C=C/c3ccccc3)cc(OC(=O)/C=C/c3ccccc3)c2)cc1,93% (inactive)
19,Nc1nc2c3ccncc3cc(-c3cccc(Cl)c3)c2c2cnccc12,6.71% (active)
20,COc1cc(C(=O)NNC(=O)c2ccc(NC(=O)CCl)cc2)cc(OC)c1OC,77.9% (inactive)

row,Compound,growth
1,COC(=O)CC1=C(c2ccc([N+](=O)[O-])cc2)CCC1=O,100% (inactive)
2,CCCCCCCCCCCCCCNc1nc(CO)ncc1-c1ccc(C(F)(F)F)cc1,99.1% (inactive)
3,c1ccc2c(c1)Oc1cccnc1-n1nccc1-2,101% (inactive)
4,CC(C)(C)c1cc(C(=O)Nc2ccc(C(=O)NCCN)cc2)cc(C(C)(C)C)c1,-68.4% (active)
5,O=C1CSC2=NCCN12,106% (inactive) and 86.3% (inactive)
6,COc1ccc(-c2nc3ccccn3c2/C=C/C(=O)c2cc(OC)c(OC)c(OC)c2)cc1,49.9% (inactive)
7,CC1(C)c2[nH]c3ccccc3c2C[C@]2(C)[C@H]3CC=C4[C@@H]5C[C@@](C)(C(N)=O)CC[C@]5(C)CC[C@@]4(C)[C@]3(C)CC[C@@H]12,55.8% (inactive)
8,NCCOc1ncccc1/C=C1\c2ccccc2-c2ccc([N+](=O)[O-])cc21,-41.7% (active)
9,O=c1c2cc(-c3ccccc3)sc2nc2sc(-c3ccccc3)nn12,96.4% (inactive)
10,CCCCCCCCC(C)OC(=O)c1nn(C(C)=O)c2ccccc12 (centres undefined),99.5% (inactive)
11,O=C(O)CCCN1C(=O)C2C3CCC(C3)C2C1=O (centres undefined),116% (inactive)
12,O=C(/C=C/c1ccccc1)c1ccc(Nc2nc(NCCO)nc(Nc3ccc(Cl)cc3)n2)cc1,101% (inactive)
13,COc1cc(/C=C/C(=O)c2c(C)n([O-])c3ccccc3[n+]2=O)cc(OC)c1OC,-10.8% (active)
14,CN(C)Cc1ccc(NC(=O)c2cncc(C#Cc3cnc(N)c4ncccc34)c2)cc1F,83.7% (inactive)
15,CCOc1ccc(S(=O)(=O)c2ccc(C)cc2)c2c1no[n+]2[O-],85.7% (inactive)
16,CN(C)CCC(=O)c1ccc(Cl)cc1,113% (inactive) and 110% (inactive)
17,Oc1c(Cl)cc(Cl)c2ccc(Cn3cc(-c4cc(C(F)(F)F)cc(C(F)(F)F)c4)nn3)nc12,-13.7% (active)
18,CC(C)=CCc1cc2c(cc1O)C1=C(C(=O)C3=C(NCCS3(=O)=O)C1=O)C(C=C(C)C)O2 (centres undefined),-35.2% (active)
19,Cn1c(=O)c2c(nc3n2CCN(CCc2ccc(OCCN4CCOCC4)cc2)C3)n(C)c1=O,101% (inactive)
